Test results from PubChem BioAssay (Tox21).
Several values for one entry are separate records, joined by “and”; a condition that tells them apart may be missing. Equal values may be shown once. Records with an inconclusive call do not appear. A call without a number means that no potency is given here. More than one record can exist for a structure, and the calls need not agree. Activity calls are given as the source filed them. The call rests on the fitted dose curve; in most records, active means well fitted activation curve with a large enough effect in the repeat runs; inconclusive means weak or mixed curves; inactive means flat fitted curve, though single readings scatter.

test: A CellTox Green Cytotoxicity Assay to monitor cytotoxicity in HepG2 cells - 8 hour (AID 1224890); settings: CellTox Green fluorescence; series mostly up to 76.8 µM; cytotoxicity increase: at the top concentration; further: nearly all actives have a fitted effect of over 45% in size
Method in brief: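 Real-time, homogeneous cytotoxicity readout: dead-cell DNA staining by CellTox Green in HepG2 monolayers, fluorescence measured at timed intervals up to 40 h of continuous compound exposure.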
Potency means the concentration at half of the fitted maximal effect.

SMILES	Potency	cytotoxicity increase
O=Cc1ccccc1O	inactive	
C[C@]12CCC(=O)C=C1CC[C@@H]1[C@@H]2C(=O)C[C@@]2(C)[C@H]1CC[C@]2(O)C(=O)CO	inactive	
O=[N+]([O-])c1ccc2c(c1)Cc1ccccc1-2	inactive	
S=C(NC1CCCCC1)NC1CCCCC1	inactive	
c1ccc2sc(SSN3CCOCC3)nc2c1		18.2% (inactive)
CN(C)CCN(Cc1cccs1)c1ccccn1	inactive	
OC1CCCCCCCCCCC1	43.6 µM (active)	
COC(=O)CCC(=O)OC	inactive	
CCCCC(CC)COCC1CO1 (centres undefined)	inactive	
Nc1ccccc1N	56.2 µM (active)	
CCC(C)CO (centres undefined)	inactive and 49 µM (active)	
Nc1ncnc2nc[nH]c12	inactive	
c1cc(N(CC2CO2)CC2CO2)ccc1OCC1CO1 (centres undefined)	inactive	
Nc1ccc(Nc2ccccc2)cc1	inactive	
O=C(/C=C/C=C/c1ccc2c(c1)OCO2)N1CCCCC1		3.39% (inactive)
CCCCOCCOCCO	inactive	
c1ccc2c(c1)Oc1ccccc1S2	inactive	
c1ccncc1	inactive	
Nc1ccc(Cl)cc1Cl	inactive	
CCCCCCCCCCCO	inactive	

SMILES	Potency	cytotoxicity increase
CCCCOCCOCCOCCO	inactive	
CCC(C)OC(=O)c1ccc(O)cc1 (centres undefined)		0.578% (inactive)
CCOC(=O)C(C#N)=C(c1ccccc1)c1ccccc1	inactive	
CCC(C)(O)CCCC(C)C (centres undefined)	inactive	
CC(=O)CC/C=C(\C)CCC=C(C)C	inactive	
CC1=CC2C3CC(C=C3C)C2C1 (centres undefined)	inactive and 38.9 µM (active)	
Cn1cnc([N+](=O)[O-])c1Sc1ncnc2nc[nH]c12		-8.3% [at 35.3 µM] (inactive)
C=CC(C)(CCC=C(C)C)OC(C)=O (centres undefined)	inactive	
CCCCNS(=O)(=O)c1ccccc1	inactive	
OC(CCl)CCl	inactive	
COc1ccccc1/C=C/C=O	inactive	
O=C(OCc1ccccc1)c1ccccc1O	inactive	
c1cc(-c2ccncc2)ccn1	inactive	
CC(C)OB(OC(C)C)OC(C)C	inactive	
CC(CCC(=O)O)(c1ccc(O)cc1)c1ccc(O)cc1	inactive	
CC(C)OC=O	inactive	
COC(=O)C1=C(C)NC(C)=C(C(=O)OCCN(C)Cc2ccccc2)C1c1cccc([N+](=O)[O-])c1 (centres undefined)	inactive	
CC(C)=CCCC(C)CCO (centres undefined)	inactive	
O=C(c1ccccc1)c1ccc(O)cc1O	inactive	
